For one test, the system named is CRL-7250. Description: Cytotoxic Profiling of Annotated Libraries Using Quantitative High-Throughput Screening (AID 1296008). For max response: % is set by controls: 0 for no effect and ±100 for the full control effect. The note with it: Five cell lines viability, CellTiter-Glo ATP luminescence, 48-72 h; max response: stronger effect = lower value. The gist of the method: (§1)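 Cells exposed to compounds for 48 or 72 hr at 37 degrees Celsius. Viability read as ATP-coupled luminescence with CellTiter-Glo after 10 min at room temperature.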
For orientation: Cellular ATP, detected with luciferase, serves as a proxy for viable cell number.

The subject of a further test is HaCat. The test is described as above. The note with it: Five cell lines viability, CellTiter-Glo ATP luminescence, 48-72 h; max response: stronger effect = lower value. The gist of the method:
as §1

The next test deals with KB-3-1. The test is described as above. The note with it: Five cell lines viability, CellTiter-Glo ATP luminescence, 48-72 h; max response: stronger effect = lower value. The method, boiled down:
as §1

In another test the test system is HEK293. The description is as above. The note with it: Five cell lines viability, CellTiter-Glo ATP luminescence, 48-72 h; max response: stronger effect = lower value. The method, boiled down:
as §1

Another test has as its system GB4. Description: qHTS profiling for inhibitors of Plasmodium falciparum proliferation (AID 504749). The note with it: P. falciparum in erythrocytes, SYBR Green DNA, 72 h; series mostly up to 28.7 µM. The method, boiled down:
(§2)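 Each compound contacts P. falciparum-infected red blood cells for 72 h at 37 C; lysis buffer (Tris, EDTA, saponin, Triton X, SYBR Green I) is added and fluorescence measured next morning; values normalized to controls.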
For orientation: qHTS replaces the single test concentration by a dilution series.

The subject of another test is HB3. Described as above. The conditions noted are these: P. falciparum in erythrocytes, SYBR Green DNA, 72 h; series mostly up to 28.7 µM. The gist of the method: as §2
In the next test the test system is ICS. Described as above. The conditions noted are these: P. falciparum in erythrocytes, SYBR Green DNA, 72 h; series mostly up to 28.7 µM. The method, boiled down: as §2
A further test concerns JCK. The test is described as above. The conditions noted are these: P. falciparum in erythrocytes, SYBR Green DNA, 72 h; series mostly up to 28.7 µM. The method, boiled down:
as §2

The subject of the next test is N140. The test is described as above. The note with it: P. falciparum in erythrocytes, SYBR Green DNA, 72 h; series mostly up to 28.7 µM. The method, boiled down:
as §2

A further test has as its system P93_24. The test is described as above. The note with it: P. falciparum in erythrocytes, SYBR Green DNA, 72 h; series mostly up to 28.7 µM. The method, boiled down: as §2
For another test, the system named is PAD. The test is described as above. The conditions noted are these: P. falciparum in erythrocytes, SYBR Green DNA, 72 h; series mostly up to 28.7 µM. The method, boiled down: as §2
A further test relates to PC15. Described as above. The note with it: P. falciparum in erythrocytes, SYBR Green DNA, 72 h; series mostly up to 28.7 µM. The gist of the method: as §2
Another test deals with PC26. Described as above. The conditions noted are these: P. falciparum in erythrocytes, SYBR Green DNA, 72 h; series mostly up to 28.7 µM. The method, boiled down: as §2
A further test concerns PC49. The description is as above. The conditions noted are these: P. falciparum in erythrocytes, SYBR Green DNA, 72 h; series mostly up to 28.7 µM. The gist of the method:
as §2

The test system of another test is TAB109. The test is described as above. The conditions noted are these: P. falciparum in erythrocytes, SYBR Green DNA, 72 h; series mostly up to 28.7 µM. The method, boiled down:
as §2

Another test relates to TAB113. The test is described as above. The conditions noted are these: P. falciparum in erythrocytes, SYBR Green DNA, 72 h; series mostly up to 28.7 µM. The method, boiled down: as §2
The subject of a further test is TAB165. Described as above. The conditions noted are these: P. falciparum in erythrocytes, SYBR Green DNA, 72 h; series mostly up to 28.7 µM. The gist of the method:
as §2

For a further test, the system named is W2. The description is as above. The conditions noted are these: P. falciparum in erythrocytes, SYBR Green DNA, 72 h; series mostly up to 28.7 µM. The method, boiled down:
as §2

The next test relates to P94_40. The test is described as above. The conditions noted are these: P. falciparum in erythrocytes, SYBR Green DNA, 72 h; series mostly up to 28.7 µM. The method, boiled down: as §2
The next test concerns SC27B. The test is described as above. The conditions noted are these: P. falciparum in erythrocytes, SYBR Green DNA, 72 h; series mostly up to 28.7 µM. The gist of the method:
as §2

Each structure is given as a SMILES string. Where “and” joins values, the source holds several entries; their conditions need not be identical. Identical values can stand only once. Records with an inconclusive call do not appear. Where a structure was tested more than once in an assay, its records may differ in their call. Values without a mark were called inactive. Calls of active or inactive are those of the source. Calls come from the whole dose curve; as a rule, active = well fitted inhibition curve with a large enough effect; inconclusive = small, poorly fitted or top-dose-only effect; inactive = flat fitted curve, though single readings scatter.
Note: nearly all actives have a fitted effect of over 60% in size.
Potency is the fitted concentration of half-maximal effect.

Consider `CN(C)c1ccc(C2Nc3ccc4ccccc4c3C3=C2C(=O)CC(C)(C)C3)cc1Br` (configuration not stated), for which the max response in the test with CRL-7250 was -23.7% and -20.8%; in the test with HaCat, -24.3% and -7.34%; with KB-3-1, 1.11% and -17.2%.

Take `COc1ccc(-c2ccc3c(N4CCOCC4)nc(N4C[C@@H](C)O[C@@H](C)C4)nc3n2)cc1CO`: the Potency was 0.296 µM (active) with CRL-7250, 0.662 µM (active) in the test with HEK293 and 1.66 µM (active) in the test on KB-3-1.

Take `CC1(C)CNc2cc(NC(=O)c3cccnc3NCc3ccncc3)ccc21`: in the test with HEK293, the Potency is 5.8 µM (active) and the max response was -29.2%. For the same compound, in the test with HaCat, the call was inactive. The max response with KB-3-1 was 3.54% and 4.82%.

With `CCOc1cc(C=C2C(=O)N(c3ccccc3)N=C2C)cc(Cl)c1OCC(=O)OC`, the max response in the test with CRL-7250 is 3.6%; with HEK293 it was 0.832%; with KB-3-1, 4.4%.

`N#CC[C@H](C1CCCC1)n1cc(-c2ncnc3[nH]ccc23)cn1`: the max response in the test on CRL-7250 was -20.9% and 3.07%. Moreover, in the test with HaCat, the max response is 0.777% and the call was inactive.

For `Nc1cccc(S(=O)(=O)N2CCCN(S(=O)(=O)c3ccc4c(c3)OCCO4)CC2)c1`, the max response in the test with CRL-7250 is 0.264%; in the test with HaCat, -12.2%; in the test on KB-3-1, -7.85%.

In the case of `O=c1[nH]c(-c2ccc(C(F)(F)F)cc2)nc2c1CSCC2`, the max response in the test on CRL-7250 is -16.3%; in the test on HEK293, 1.09%; with KB-3-1, 9.93%. Besides, the result with KB-3-1 was inactive.

For `Nc1nc2ccc(OC(F)(F)F)cc2s1`, the Potency result in the test on GB4, in the test on HB3, in the test with ICS, in the test with JCK, with N140 and with P93_24 was “inactive” throughout. The Potency entry with PAD, in the test on PC15, in the test with PC26, in the test with PC49, with TAB109 and with TAB113 was “inactive” throughout. The Potency result in the test on TAB165 and with W2 was “inactive” in each case. Further, the outcome with CRL-7250 and with HaCat was inactive. In addition, the max response is -58.3% with HaCat and -6.76% in the test on KB-3-1.

In the case of `COc1c(Cl)cc2c([nH]c3cnccc32)c1NC(=O)c1cccnc1C`, the compound was called inactive with CRL-7250, in the test with HaCat and with KB-3-1. Further, in the test on KB-3-1, the max response is 9.41%.

As for `CCCc1nn(C)c2c(=O)[nH]c(-c3cc(S(=O)(=O)N4CCN(C)CC4)ccc3OCC)nc12`, the Potency result in the test on GB4, in the test on HB3, in the test with JCK, with N140, with P93_24 and in the test on P94_40 was “inactive” throughout. Further, the Potency entry in the test with PAD, in the test on PC15, with PC26, in the test with PC49, in the test with SC27B and in the test with TAB109 was “inactive” throughout. The Potency entry with TAB113 and with TAB165 was “inactive” each time. The Potency with ICS is 11.2 µM (active); with HEK293 it was 18.7 µM (active). Further, the max response with CRL-7250 is -31.4% and 2.3%; with KB-3-1, 4.32%. Also, the compound was classed as inactive in the test on KB-3-1.

Take `COc1cc2nccc(Oc3ccc(NC(=O)NC4CC4)c(Cl)c3)c2cc1C(N)=O`: the Potency in the test with CRL-7250 was 0.92 µM (active). The outcome with KB-3-1 was inactive.

As to `CNC(=O)c1ccccc1Sc1ccc2c(/C=C/c3ccccn3)n[nH]c2c1`, the Potency in the test on CRL-7250 was 5.8 µM (active); in the test on HEK293, 23.7 µM (active) and 14.6 µM (active); with KB-3-1 it was 11.6 µM (active). Moreover, the max response in the test with KB-3-1 was -28.7%.

Consider `Cc1cc(SCc2sc(-c3ccc(C(F)(F)F)cc3)nc2C)ccc1OCC(=O)O`, for which the max response was -3.25% in the test on CRL-7250; 3.06% and 3.28% with HEK293; 0.144% in the test on KB-3-1. Moreover, the call in the test on KB-3-1 was inactive.

With `O=S(=O)(N=Cc1c(O)ccc2ccccc12)c1cccs1`, the max response in the test with CRL-7250 was -0.432%; with HaCat, -24.1%; in the test on KB-3-1, 0.0321%.

Consider `Cc1ccccc1C(OCCN(C)C)c1ccccc1` (configuration not stated), for which the Potency result with HB3, in the test with PAD and in the test with PC49 was “inactive” throughout. The Potency was 12.6 µM (active) with N140, 7.94 µM (active) with TAB165 and 4.26 µM (active) in the test with W2. For the same compound, the call in the test with CRL-7250, in the test on HaCat and with KB-3-1 was inactive. The max response is -11.7% with HaCat; 4.24% and -3.9% with KB-3-1.

Regarding `Clc1cccc(Cl)c1NC1=NCCN1`, the Potency entry in the test with GB4, with HB3, with ICS, with JCK, in the test on N140 and in the test on P93_24 was “inactive” each time. The Potency result in the test on P94_40, in the test on PAD, in the test on PC15, in the test with PC26, in the test on PC49 and in the test with SC27B was “inactive” each time. For the same compound, the Potency entry in the test with TAB109, in the test with TAB113, with TAB165 and in the test on W2 was “inactive” throughout. In addition, the max response in the test with CRL-7250 was 0.663% and -4.74%; in the test with HEK293 it was -3.7% and -4.57%. Further, the outcome in the test with KB-3-1 was inactive.

For the compound `Clc1ccc(Nc2nnc(Cc3ccncc3)c3ccccc23)cc1`, the Potency entry with GB4, with HB3, in the test with JCK, in the test on PC15, in the test with PC26 and in the test on PC49 was “inactive” throughout. Moreover, the Potency result with SC27B, in the test on TAB109 and with TAB113 was “inactive” in each case. Also, in the test on TAB165, the Potency was 12.6 µM (active). Moreover, the max response was 1.53% and -11.9% and 0.195% with CRL-7250; -8.03% and 60.3% with KB-3-1.

`O=C(O)COCCN1CCN(C(c2ccccc2)c2ccc(Cl)cc2)CC1` (configuration not stated): the max response was -0.386% in the test with CRL-7250; 0.378% and -0.675% with HEK293; 6.76% and 8.88% in the test on KB-3-1.

Consider `CN1CCN(CCCN2c3ccccc3Sc3ccc(C(F)(F)F)cc32)CC1`, for which the Potency in the test with GB4 is 7.57 µM (active); with ICS it was 8.91 µM (active); in the test on N140, 8.91 µM (active); with P93_24, 2.24 µM (active); with P94_40, 12.6 µM (active); in the test with PAD, 12.6 µM (active). The Potency is 10 µM (active) in the test with PC15; 13.5 µM (active) in the test with PC26; 11.2 µM (active) with TAB109; 4.78 µM (active) in the test on W2; 23.7 µM (active) with HEK293. The Potency entry with TAB113 is “inactive”. Moreover, the compound was called inactive with HEK293, in the test on HaCat and in the test on KB-3-1. Besides, the results for the max response in the test on HaCat and in the test with KB-3-1 were -7.86% and -5.37%, respectively.

As to `Cc1ccccc1C(C(=O)NC1CCCC1)N(C(=O)Cn1cnc2ccccc21)c1cccc(F)c1` (configuration not stated), the max response is 1.73% in the test on CRL-7250 and 7.7% with KB-3-1. For the same compound, the outcome in the test with HaCat was inactive.

The values are drawn from PubChem BioAssay (NCATS).
